# Measured values taken from the supplement of paper PMC8728848.
# This excerpt belongs to a sample that is enriched for the strongest signals.
# B1: RobpsCRA (Robinia pseudoacacia) (protein)
# chain: IKGGYWYSGSGLAVSDINPSHFTHLFCAFADLDPNTNKLTISSSNAAAFSTFTQTVRAKNPSVKTLLSIGGGGGRALAAVFANMASQASRRKSFIDSSIQLARRNNFHGLDLDWEYPSSDIDKTNFASLIREWRAAVATESSTSGTPALLLSAAVGGSDQITPLKYYPGEAIANNLDWVNVMTYDLYTSDSYPTLTQPPAPLFYPRGIFSADEGITKWIQSGVPESKLALGLPFYGFKWRLSDPNNHGLFAPATQGLGAVKYKDIVNTGGQVEFDSTYVTNYCFKGTDWYGYDDTQSISAKVAYAKQRGLFGYFAWHIEQDSNWALS
# Key:
# Experiment in all cases: glycan array binding signal (z-score within array); higher = stronger binding
# Conditions in all cases: glycan notation: IUPAC condensed, linker removed
# [1] = target: Fuc(a1-2)Gal(b1-3)GlcNAc(b1-3)GalNAc
# Method in brief: (§1)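 The binding signal is a Z-score computed within each array. Data were drawn from 3228 arrays in the Consortium for Functional Glycomics database, restricted to those with a known protein sequence. Scores were averaged over arrays of the same protein sequence at different concentrations or buffers, and over linkers, and negative values can be taken as non-binding.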
# [2] = target: Fuc(a1-2)Gal(b1-4)Glc
# Method in brief: as §1
# [3] = target: Fuc(a1-2)Gal(b1-4)GlcNAc(b1-2)Man(a1-3)[Fuc(a1-2)Gal(b1-4)GlcNAc(b1-2)Man(a1-6)]Man(b1-4)GlcNAc(b1-4)GlcNAc
# Method in brief: as §1
# [4] = target: Fuc(a1-2)[Gal(a1-3)]Gal(b1-3)GalNAc
# Method in brief: as §1
# [5] = target: Fuc(a1-2)[Gal(a1-3)]Gal(b1-3)GlcNAc(b1-2)Man(a1-3)[Fuc(a1-2)[Gal(a1-3)]Gal(b1-3)GlcNAc(b1-2)Man(a1-6)]Man(b1-4)GlcNAc(b1-4)GlcNAc
# Method in brief: as §1
# [6] = target: Fuc(a1-2)[GalNAc(a1-3)]Gal(b1-3)GlcNAc(b1-2)Man(a1-3)[Fuc(a1-2)[GalNAc(a1-3)]Gal(b1-3)GlcNAc(b1-2)Man(a1-6)]Man(b1-4)GlcNAc(b1-4)[Fuc(a1-6)]GlcNAc
# Method in brief: as §1
# [7] = target: Fuc(a1-2)[GalNAc(a1-3)]Gal(b1-3)GlcNAc(b1-6)GalNAc
# Method in brief: as §1
# [8] = target: Fuc(a1-2)[GalNAc(a1-3)]Gal(b1-4)GlcNAc(b1-6)GalNAc
# Method in brief: as §1
# [9] = target: Fuc(a1-2)[GalNAc(a1-3)]Gal(b1-4)[Fuc(a1-3)]GlcNAc
# Method in brief: as §1
# [10] = target: Fuc(a1-2)[GalNAc(a1-3)]Gal(b1-4)[Fuc(a1-3)]GlcNAc(b1-3)GalNAc
# Method in brief: as §1
# [11] = target: Fuc(a1-3)[Gal(b1-4)]GlcNAc(b1-3)GalNAc
# Method in brief: as §1
# [12] = target: Fuc(a1-3)[Gal3S(b1-4)]Glc
# Method in brief: as §1
# [13] = target: Fuc(a1-3)[Gal3S(b1-4)]GlcNAc6S
# Method in brief: as §1
# [14] = target: Fuc(a1-4)GlcNAc
# Method in brief: as §1
# [15] = target: Gal(a1-3)Gal(b1-3)GlcNAc(b1-6)GalNAc
# Method in brief: as §1
# [16] = target: Gal(a1-3)[Gal(a1-4)]Gal(b1-4)GlcNAc
# Method in brief: as §1
# [17] = target: Gal(a1-4)Gal(b1-4)GlcNAc(b1-2)Man(a1-3)[Gal(a1-4)Gal(b1-4)GlcNAc(b1-2)Man(a1-6)]Man(b1-4)GlcNAc(b1-4)GlcNAc
# Method in brief: as §1
# [18] = target: Gal(b1-2)Gal
# Method in brief: as §1
# [19] = target: Gal(b1-3)GalNAc(b1-3)Gal(a1-4)Gal(b1-4)Glc
# Method in brief: as §1
# [20] = target: Gal(b1-3)GlcNAc(b1-2)[Gal(b1-3)GlcNAc(b1-6)]Man(a1-6)[Gal(b1-3)GlcNAc(b1-2)Man(a1-3)]Man(b1-4)GlcNAc(b1-4)GlcNAc
# Method in brief: as §1
# [21] = target: Gal(b1-3)GlcNAc(b1-3)Gal(b1-4)GlcNAc(b1-3)Gal(b1-4)GlcNAc(b1-2)[Gal(b1-3)GlcNAc(b1-3)Gal(b1-4)GlcNAc(b1-3)Gal(b1-4)GlcNAc(b1-6)]Man(a1-6)[Gal(b1-3)GlcNAc(b1-3)Gal(b1-4)GlcNAc(b1-3)Gal(b1-4)GlcNAc(b1-2)Man(a1-3)]Man(b1-4)GlcNAc(b1-4)[Fuc(a1-6)]GlcNAc
# Method in brief: as §1
# [22] = target: Gal(b1-3)GlcNAc(b1-6)GalNAc
# Method in brief: as §1
# [23] = target: Gal(b1-4)GlcNAc(b1-2)Man(a1-3)[Gal(b1-4)GlcNAc(b1-2)Man(a1-6)]Man(b1-4)GlcNAc(b1-4)GlcNAc
# Method in brief: as §1
# [24] = target: Gal(b1-4)GlcNAc(b1-2)Man(a1-6)[Man(a1-3)]Man(b1-4)GlcNAc(b1-4)GlcNAc
# Method in brief: as §1
# [25] = target: Gal(b1-4)GlcNAc(b1-2)[Gal(b1-4)GlcNAc(b1-6)]Man(a1-6)[Gal(b1-4)GlcNAc(b1-2)Man(a1-3)]Man(b1-4)GlcNAc(b1-4)[Fuc(a1-6)]GlcNAc
# Method in brief: as §1
# [26] = target: Gal(b1-4)GlcNAc(b1-3)Gal(b1-4)GlcNAc(b1-2)Man(a1-3)[Gal(b1-4)GlcNAc(b1-3)Gal(b1-4)GlcNAc(b1-2)Man(a1-6)]Man(b1-4)GlcNAc(b1-4)GlcNAc
# Method in brief: as §1
# [27] = target: Gal(b1-4)GlcNAc(b1-3)Gal(b1-4)GlcNAc(b1-3)Gal(b1-4)GlcNAc(b1-3)Gal(b1-4)GlcNAc(b1-3)Gal(b1-4)GlcNAc(b1-3)Gal(b1-4)GlcNAc(b1-2)Man(a1-3)[Gal(b1-4)GlcNAc(b1-3)Gal(b1-4)GlcNAc(b1-3)Gal(b1-4)GlcNAc(b1-3)Gal(b1-4)GlcNAc(b1-3)Gal(b1-4)GlcNAc(b1-3)Gal(b1-4)GlcNAc(b1-2)Man(a1-6)]Man(b1-4)GlcNAc(b1-4)GlcNAc
# Method in brief: as §1
# [28] = target: Gal(b1-4)GlcNAc(b1-3)GalNAc
# Method in brief: as §1
# [29] = target: Gal3S(b1-4)[Fuc(a1-3)]Glc6S
# Method in brief: as §1
# [30] = target: GalNAc(b1-3)GlcNAc
# Method in brief: as §1
# [31] = target: GalNAc(b1-4)Gal(b1-4)Glc
# Method in brief: as §1
# [32] = target: GlcA3S(b1-3)Gal(b1-4)GlcNAc(b1-3)Gal(b1-4)Glc
# Method in brief: as §1
# [33] = target: GlcNAc(a1-4)Gal(b1-4)GlcNAc(b1-3)Gal(b1-4)GlcNAc
# Method in brief: as §1
# [34] = target: GlcNAc(b1-2)Man(a1-3)[GlcNAc(b1-4)][GlcNAc(b1-2)Man(a1-6)]Man(b1-4)GlcNAc(b1-4)GlcNAc
# Method in brief: as §1
# [35] = target: GlcNAc(b1-3)Fuc
# Method in brief: as §1
# [36] = target: GlcNAc(b1-3)Gal(b1-4)GlcNAc(b1-2)Man(a1-3)[GlcNAc(b1-3)Gal(b1-4)GlcNAc(b1-2)Man(a1-6)]Man(b1-4)GlcNAc(b1-4)GlcNAc
# Method in brief: as §1
# [37] = target: GlcNAc(b1-3)Gal(b1-4)GlcNAc(b1-2)[GlcNAc(b1-3)Gal(b1-4)GlcNAc(b1-6)]Man(a1-6)[GlcNAc(b1-3)Gal(b1-4)GlcNAc(b1-2)Man(a1-3)]Man(b1-4)GlcNAc(b1-4)GlcNAc
# Method in brief: as §1
# [38] = target: GlcNAc(b1-3)Gal(b1-4)GlcNAc(b1-3)Gal(b1-4)GlcNAc(b1-3)Gal(b1-4)GlcNAc(b1-3)Gal(b1-4)GlcNAc(b1-2)[GlcNAc(b1-3)Gal(b1-4)GlcNAc(b1-3)Gal(b1-4)GlcNAc(b1-3)Gal(b1-4)GlcNAc(b1-3)Gal(b1-4)GlcNAc(b1-6)]Man(a1-6)[GlcNAc(b1-3)Gal(b1-4)GlcNAc(b1-3)Gal(b1-4)GlcNAc(b1-3)Gal(b1-4)GlcNAc(b1-3)Gal(b1-4)GlcNAc(b1-2)Man(a1-3)]Man(b1-4)GlcNAc(b1-4)[Fuc(a1-6)]GlcNAc
# Method in brief: as §1
# [39] = target: GlcNAc6S(b1-3)Gal(b1-4)GlcNAc
# Method in brief: as §1
# [40] = target: Man(a1-2)Man(a1-3)[Man(a1-2)Man(a1-6)]Man(a1-6)[Man(a1-2)Man(a1-2)Man(a1-3)]Man
# Method in brief: as §1
# [41] = target: MurNAc(b1-4)GlcNAc
# Method in brief: as §1
# [42] = target: Neu5Ac(a2-3)Gal(b1-3)GalNAc(b1-4)[Neu5Ac(a2-8)Neu5Ac(a2-3)]Gal(b1-4)Glc
# Method in brief: as §1
# [43] = target: Neu5Ac(a2-3)Gal(b1-3)GlcNAc
# Method in brief: as §1
# [44] = target: Neu5Ac(a2-3)Gal(b1-3)[Neu5Ac(a2-6)]GlcNAc(b1-3)[Fuc(a1-3)[Gal(b1-4)]GlcNAc(b1-6)]Gal(b1-4)Glc
# Method in brief: as §1
# [45] = target: Neu5Ac(a2-3)Gal(b1-4)GlcNAc(b1-2)[Neu5Ac(a2-3)Gal(b1-4)GlcNAc(b1-6)]Man(a1-6)[Neu5Ac(a2-3)Gal(b1-4)GlcNAc(b1-2)Man(a1-3)]Man(b1-4)GlcNAc(b1-4)GlcNAc
# Method in brief: as §1
# [46] = target: Neu5Ac(a2-3)Gal(b1-4)GlcNAc(b1-6)[Neu5Ac(a2-3)Gal(b1-3)]GalNAc
# Method in brief: as §1
# [47] = target: Neu5Ac(a2-3)Gal(b1-4)[Fuc(a1-3)]GlcNAc(b1-3)GalNAc
# Method in brief: as §1
# [48] = target: Neu5Ac(a2-6)Gal(b1-4)GlcNAc(b1-2)Man(a1-6)[Man(a1-3)]Man(b1-4)GlcNAc(b1-4)GlcNAc
# Method in brief: as §1
# [49] = target: Neu5Ac(a2-8)Neu5Ac(a2-3)[Gal(b1-3)GalNAc(b1-4)]Gal(b1-4)Glc
# Method in brief: as §1
binder,measurement,setting,value
B1,glycan array binding signal (z-score),[1],-0.523
same,glycan array binding signal (z-score),[2],0.123
same,glycan array binding signal (z-score),[3],-0.573
same,glycan array binding signal (z-score),[4],-0.447
same,glycan array binding signal (z-score),[5],-0.684
same,glycan array binding signal (z-score),[6],-0.163
same,glycan array binding signal (z-score),[7],-0.584
same,glycan array binding signal (z-score),[8],-0.132
same,glycan array binding signal (z-score),[9],-0.375
same,glycan array binding signal (z-score),[10],16.3
same,glycan array binding signal (z-score),[11],0.084
same,glycan array binding signal (z-score),[12],-0.504
same,glycan array binding signal (z-score),[13],0.763
same,glycan array binding signal (z-score),[14],-0.31
same,glycan array binding signal (z-score),[15],-0.356
same,glycan array binding signal (z-score),[16],1.85
same,glycan array binding signal (z-score),[17],0.418
same,glycan array binding signal (z-score),[18],-0.839
same,glycan array binding signal (z-score),[19],0.121
same,glycan array binding signal (z-score),[20],-0.739
same,glycan array binding signal (z-score),[21],0.989
same,glycan array binding signal (z-score),[22],-0.441
same,glycan array binding signal (z-score),[23],-0.393
same,glycan array binding signal (z-score),[24],0.031
same,glycan array binding signal (z-score),[25],1.6
same,glycan array binding signal (z-score),[26],1.01
same,glycan array binding signal (z-score),[27],2.18
same,glycan array binding signal (z-score),[28],0.32
same,glycan array binding signal (z-score),[29],1.65
same,glycan array binding signal (z-score),[30],0.418
same,glycan array binding signal (z-score),[31],0.371
same,glycan array binding signal (z-score),[32],2.45
same,glycan array binding signal (z-score),[33],1.54
same,glycan array binding signal (z-score),[34],-0.359
same,glycan array binding signal (z-score),[35],-0.426
same,glycan array binding signal (z-score),[36],-0.142
same,glycan array binding signal (z-score),[37],1.5
same,glycan array binding signal (z-score),[38],1.28
same,glycan array binding signal (z-score),[39],-0.663
same,glycan array binding signal (z-score),[40],0.574
same,glycan array binding signal (z-score),[41],-0.389
same,glycan array binding signal (z-score),[42],-0.829
same,glycan array binding signal (z-score),[43],0.156
same,glycan array binding signal (z-score),[44],-0.376
same,glycan array binding signal (z-score),[45],-0.526
same,glycan array binding signal (z-score),[46],-0.478
same,glycan array binding signal (z-score),[47],1.49
same,glycan array binding signal (z-score),[48],1.67
same,glycan array binding signal (z-score),[49],0.946
